Measurements as given in the supplement of paper PMC6555819.

How the values were obtained:
Assay in all cases: PBM binding z-score (relative to random genomic background probes); higher = stronger binding; sequences stand for … in GC…GCGATTGACAGCGTAGAATGAAGG
[1] = system: RARb homodimer (NR concentration 270 nM)
Summary of the method: (§1)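 Regression normalization was applied to scanned fluorescence from custom Agilent 4×180K protein-binding microarrays. Before scanning, arrays were incubated 1 h with ligand-free nuclear receptor dimers, and binding was detected with antibodies against each partner (one per run). Binding z-scores use the random background probes as reference.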

[2] = system: RARg:RXRa (NR concentration 270 nM, RXRa partner concentration 90 nM)
Summary of the method: as §1

[3] = system: RARg homodimer (NR concentration 270 nM)
Summary of the method: as §1

[4] = system: RXRa DBDmut IVT, anti-RXR (DBD mutation: RXRa K156A/R161A, NR concentration 90 nM)
Summary of the method: as §1

[5] = system: RXRa homodimer (NR concentration 180 nM)
Summary of the method: as §1

[6] = system: THRa:RXRa (NR concentration 90 nM, RXRa partner concentration 90 nM)
Summary of the method: as §1

[7] = system: THRa homodimer (NR concentration 90 nM)
Summary of the method: as §1

[8] = system: VDR:RXRa (NR concentration 270 nM, RXRa partner concentration 90 nM)
Summary of the method: as §1

[9] = system: VDR homodimer (NR concentration 270 nM)
Summary of the method: as §1

Row | Sequence | PBM binding z-score [1] | PBM binding z-score [2] | PBM binding z-score [3] | PBM binding z-score [4] | PBM binding z-score [5] | PBM binding z-score [6] | PBM binding z-score [7] | PBM binding z-score [8] | PBM binding z-score [9]
1 | CAAACTAGATCAAAGGTCAAAGTCGAGCCAACCA | 4.67 | 6.29 | 5.66 | 2.16 | 7.75 | 3.51 | 0.812 | 4.93 | 2.87
2 | AGTCAAAGTTCACTACGTAACGTAAGATTCAGCT | 3.36 | 4.55 | 5.09 | 4 | 3.76 | 1.4 | -0.394 | 3.72 | 3.71
3 | GCTCGGAGGACAAGGTCAGACCTTTGTCCGTAGA | 3.1 | 3.68 | 3.51 | 0.424 | 3.12 | 2.94 | 1.47 | 1.97 | 0.924
4 | TGAATGAGGTTAAAGATCAGGCAACGTGGCGTCG | 0.653 | 2.44 | 1.16 | 1.02 | 3.63 | 2.71 | 0.312 | 1.88 | 0.286
5 | CGAACTAGGTCCAGGACAGTGAATCTCCGCACGC | -0.206 | -0.326 | -0.183 | 0.703 | -0.387 | 0.749 | 0.778 | -0.573 | 0.133
6 | CTCGAAAGGTCGGTTGAGGTGAGTTTACGGATAA | 2.53 | 2.78 | 2.96 | 1.27 | 2.12 | 4.97 | 1.31 | 3.29 | 2.25
7 | CAGCCTAGGTCAGGACCAGTATAGGAGGAACGTT | 1.97 | 2.81 | 3.89 | -0.0885 | 1.7 | 1.94 | 0.463 | 0.522 | -0.0387
8 | CCTAGCAGGCCAATCTGGGTCACTCGAGGCTTGA | 2.3 | 1.11 | 1.12 | -0.0882 | 0.738 | 3.7 | 0.253 | 0.491 | 0.136
9 | CCTCTTAGTTGACCATAAGGGCAACCGAAGCTCG | 2.25 | 1.17 | 1.15 | 0.285 | 0.712 | 2.07 | 1.59 | 0.969 | 0.985
10 | ACTATTAGTTGATTTAGGGCAACCGATACGACGC | 0.736 | 0.306 | 0.883 | 1.2 | 0.356 | 1.52 | 0.806 | 0.131 | 0.367
11 | GCTGCTAGGTCAAGTTGGTCAGCTAACGGGTACG | 3.78 | 4.49 | 5.42 | 1.81 | 3.03 | 2.96 | 1.13 | 2.17 | 0.704
12 | ATCTCTAGGTATGACTCAGTTCAGTGAAGAACGC | 0.676 | 0.285 | 0.329 | 0.685 | 0.0899 | 0.451 | 0.83 | 1.01 | 1.5
13 | TTACCAAGCTGAGCTGAGGTCGTTGATCCAACTC | 0.0127 | -0.204 | -0.865 | 0.00802 | 0.266 | 2.08 | 1.17 | 0.877 | 0.915
14 | ATACCAAGGTGATCGTCAGGTCGTTGATACTAAC | 1.14 | 1.4 | 0.502 | -0.0242 | 0.916 | 2.98 | 1.76 | 1.36 | 1.12
15 | ACTATTACTTGACTTAGGGCAACCGATACGACGC | 1.06 | 0.943 | 1.1 | 0.983 | 0.745 | 0.888 | 1.1 | 0.428 | 0.484
16 | CTCGAAAGGTCGGTTGAGGTGAGTATGCGGATAA | 2.57 | 2.73 | 2.73 | 0.85 | 2.4 | 5.15 | 1.43 | 2.15 | 0.532
17 | CCGACTGGGGCAAAGTTTACCATACTCAGTACGA | 0.876 | 1.01 | 1.06 | 1.29 | 0.757 | 0.304 | -0.108 | 0.062 | 0.435
18 | ATATGTAGGTTAGCTGGGGACATTCAGACTAGGC | 1.29 | 0.981 | 1.34 | 0.879 | 0.737 | 4.93 | 2.11 | 2.39 | 1.3
19 | ACTTACGGGTCAACGAGGTTATCGCACGCGTATA | 3.52 | 5.86 | 5.38 | 3 | 6.75 | 4.19 | 1.23 | 7.77 | 4.34
20 | CTCGAAAGGTCGGTTGAGATGAGTATACGGATAA | 1.74 | 2.2 | 2.5 | 0.887 | 2.01 | 1.72 | -0.23 | 0.961 | 0.738
21 | TAGCCTAGGTCATCCAGGGGCCAGTATAGAAAGC | 3.71 | 6.41 | 5.07 | 0.731 | 2.94 | 3.55 | 0.878 | 3.1 | 0.913
22 | TCGAGTAGGTTAGGGCCATTCAGAATGGCGTCGA | 0.309 | -0.0137 | 0.11 | -0.0874 | 0.299 | 0.672 | -0.173 | -0.353 | -0.211
23 | TCTCGGAGGACACGATAGGTCAGAGCTCGACATC | 3.02 | 2.49 | 3.18 | 0.695 | 1.43 | 2.47 | 0.393 | 0.769 | 0.242
24 | GCTTGCAGGCCATTTGGGTCACTCAATGACGGGC | 1.87 | 1.31 | 1.56 | 0.31 | 0.653 | 2.07 | 0.686 | 1.08 | 0.751
25 | ATCGAAAGGTCGTGAGGTGAGTATACAGAAAGGC | 3.07 | 4.69 | 3.9 | 1.42 | 4.97 | 3.45 | 1.47 | 3.69 | 1.09
26 | CCAGACAGGTGCAAGGTAACTCAGTCTGGTACGC | -0.106 | -0.306 | -0.108 | 0.584 | 0.00435 | 0.379 | 0.244 | -0.136 | 0.489

Row | Sequence | PBM binding z-score [1] | PBM binding z-score [2] | PBM binding z-score [3] | PBM binding z-score [4] | PBM binding z-score [5] | PBM binding z-score [6] | PBM binding z-score [7] | PBM binding z-score [8] | PBM binding z-score [9]
27 | TCATATAGGTAAAGGTGAATGTCGAACGATATGA | 1.3 | 1.37 | 1.21 | 0.686 | 1.9 | 1.16 | -0.293 | 0.919 | -0.0294
28 | CCTGCTAGGTCATGGACAGCTAATCTACAGTATG | 2.73 | 4 | 4.68 | 1.85 | 3.17 | 2.9 | 0.931 | 1.56 | 0.0193
29 | CGTTACGGGTCAAGGTTATAGCACGGGTGGTACG | 3.67 | 4.89 | 4.88 | 0.953 | 5.7 | 3.24 | 0.918 | 3.62 | 1.42
30 | TCTGCTAGGTCAGATGGTCAGCTAACGAGCTGCC | 2.5 | 3.25 | 4.16 | 0.506 | 1.84 | 1.51 | -0.192 | 0.133 | -0.819
31 | ATCGAAAGGTCGTGAGGTGAGTAAACAGAAAGGC | 2.71 | 4.68 | 4.11 | 1.25 | 4.91 | 3.31 | 1.1 | 3.3 | 0.838
32 | GCATATAGGTAATACAAGGTGAAAGACCGATTGT | 0.665 | 0.88 | 0.835 | 0.075 | 0.929 | 4.12 | 0.583 | 0.319 | -0.0342
33 | TCTGCTAAGTCAACGATGGTCAGCTAATCTGCTA | -0.66 | -0.413 | -0.169 | -0.0661 | -0.206 | -0.52 | -1.37 | -0.644 | -1.4
34 | CTCGAAAGGTCGTGCTCAGGTGAGAATACCAAAC | 2.73 | 5.24 | 4.09 | 2.05 | 4.93 | 4.12 | 1.14 | 3.39 | 0.913
35 | TCATATAGGTAAACAGGTGAAAGTTCGTAAGTTA | 1.49 | 1.11 | 0.601 | 1.62 | 2.31 | 1.4 | 0.587 | 1.98 | 1.55
36 | AGAACGATGGCAATGAGTTGATAGCACGGGTGGC | -1.04 | -0.249 | 0.108 | -0.297 | 0.0313 | -0.986 | -0.999 | 0.528 | -0.0604
37 | CGTCCAAGGTCATAGGAGGTCAGTGGAGACAGAT | 5.3 | 6.84 | 6.98 | 4.09 | 6.82 | 5.36 | 3.57 | 6.87 | 4.82
38 | GTACCAAGGTGAATAGGTCGTTGGTGAGTAGGCG | 1.93 | 2.86 | 1.13 | -0.312 | 1.99 | 1.71 | 0.526 | 0.678 | 0.359
39 | TCTATTAGTTGTTTAGGGCAACCGAAACAGCGGA | 0.623 | 0.681 | 0.7 | 0.754 | 0.557 | 1.07 | 0.864 | 0.707 | 0.463
40 | GCTTACGGGTCAAAGGTTCTAGCATGAATAGAAT | 2.69 | 5.33 | 4.79 | 2.09 | 7.13 | 2.7 | -0.332 | 4.42 | 1.55
41 | GTTAGTTGGTCAGTAAAAGGTCACACACCGGTCG | 5.25 | 5.67 | 5.37 | 1.14 | 6.08 | 3.68 | 2.18 | 4.28 | 2.3
42 | AGTTACGGGTCAACGAGGTTATAGCACGCGTATA | 3.88 | 5.45 | 5.57 | 2.14 | 6.14 | 3.97 | 1.18 | 7.65 | 3.49
43 | GGAACGAGGGCAAGTTGATAACAGAGTTTGATGG | 1.22 | 1.6 | 2.06 | 2.29 | 0.775 | 1.13 | 0.176 | 0.906 | 1.74
44 | TGTCAAAGTTCAAAGGTAATGTAAGTATCCACAC | 3.63 | 5.97 | 5.84 | 4.44 | 6.5 | 3.15 | -0.177 | 4.69 | 3.96
45 | GCTGCTAGGTCAGGTTGGTGAGCTAACGGGTACG | 2.33 | 2.37 | 3.34 | 0.361 | 1.05 | 1.76 | 0.218 | 0.141 | 0.0347
46 | ATATGTAGGGTAAGGGTCATTCAGGTTGGTTCGC | 4.19 | 4.59 | 3.27 | 2.16 | 5.38 | 3.68 | 2.68 | 5.59 | 5.02
47 | CTACCAAGGTGAACAAGGTAGTTGATTACTATTC | 0.762 | 0.87 | 0.957 | 0.172 | 0.815 | 1.75 | 0.665 | 1.45 | -0.336
48 | ACTCGGAGGACAACGGTCAGAGCTACGCCAGTGA | 1.51 | 1.06 | 2.14 | 0.0365 | -0.0292 | 0.773 | -0.132 | -0.667 | -0.272
49 | GATACAGGGTCAAGTCCAGAGTACGCGTATTGAT | 3.68 | 5.8 | 5.41 | 3.08 | 6.06 | 3.68 | 1.22 | 4.66 | 3.51
50 | CCTCGTTGGTCAGGAGGTCACACACCGGATATGA | 4.36 | 5.12 | 4.22 | 0.642 | 4.63 | 3.54 | 2.26 | 3.77 | 2.22
51 | CCTACTGGGCCATTCTGAGGTCATTGATCATATG | 3.32 | 3.38 | 1.96 | 1.23 | 2.4 | 4.22 | 4.5 | 3.7 | 3.8
52 | AGTCGAAGTTCATCTAGGTAACGTAAGATATGCT | 2.11 | 2.84 | 3.19 | 3.88 | 1.91 | 2.31 | -0.00664 | 3.51 | 3.81
